Reference: PubChem BioAssay (NCATS)
Inconclusive results are not listed. Values without a mark were called inactive. Calls come from the whole dose curve; as a rule, active = well fitted inhibition curve with a large enough effect; inconclusive = small, poorly fitted or top-dose-only effect; inactive = flat fitted curve, though single readings scatter.

target: Lysine-specific demethylase 5B (Homo sapiens) (UniProt Q9UGL1); experiment: Optimization screen for KDM5B Histone Demethylases FDH coupled qHTS against the LOPAC library (AID 1347166); conditions: KDM5B demethylation, FDH-coupled NADH fluorescence (FDH is formaldehyde dehydrogenase); series mostly up to 57.5 µM; activity, negative = inhibition: at the top concentration; note: 0% is about no effect
Source text: Assay Submitter (PI): Qin Yan, Ph.D. (Yale University) and Xiaodong Cheng, Ph.D. (MD Anderson)
This project was funded as part of the NCI NEXT Program and Chemical Biology Consortium (CBC)
The histone demethylases, KDM5A and KDM5B catalyze the demethylation of lysine 4 on histone H3 (H3K4me3/2). They
are overexpressed in a variety of cancers and have been implicated in cancer cell growth, metastasis, drug resistance, and tumor growth. KDM5A is amplified and overexpressed in breast and gastric cancer; and is translocated in leukemia. While KDM5B is highly expressed in human mammary tumors and breast cancer cell lines, but not in normal adult breast tissue. Moreover, knockdown of KDM5B leads to upregulation of tumor suppressor genes, including BRCA1. The goal of this project is to employ qHTS to identify selective small molecule inhibitors of KDM5A/B demethylase activity to better understand the role of KDM5 in cancer and to develop novel therapies.
We employed an FDH-coupled assay previously reported by Sakurai et al. to monitor in vitro KDM5 demethylase activity. Compounds showing dose response inhibition are re-acquired, validated, and tested for non-specific interference with the formaldehyde dehydrogenase (FDH) counterscreen. True inhibitors are validated using an AlphaLisa secondary screen, which employs an H3K4(me2-1)-specific antibody to monitor demethylation of a biotin-tagged H3K4(me3) peptide substrate. Inhibitors are profiled against KDM4A and KDM6A AlphaLisa counterscreens to determine level of demethylase specificity; and against the TruHits counterscreen to eliminate non-specific inhibitory activity on the AlphaLISA detection method. Selective inhibitors identified from the primary and secondary screening are tested in cells using immunofluorescence to monitor global H3K4 tri-methylation as a measure of KDM5A/B inhibition. This assay is run against the NCGC Lopac collection of about 1,200 compounds to evaluate its amenability to quantitative High Throughput Screening (qHTS) platform.
Early Translation Branch (ETB)
National Center for Advancing Translational Sciences (NCATS), Rockville, MD
National Institute of Health (NIH), Bethesda, Maryland
[1] Sakurai, M et al. A miniaturized screen for inhibitors of Jumonji histone demethylases. Mol Biosyst. 2010 Feb;6(2):357-64. doi: 10.1039/b912993f. Epub 2009 Oct 8.
1536-well Black, solid bottom, medium binding assay plate is purchased from Greiner Bio-one. The enzymes (KDM5B) and substrate (H3K4me3/2) are provided by the principal investigators. The buffer for this assay is composed of 50mM HEPES at pH 7.5 with 0.01% Tween-20.
FDH coupled qHTS protocol:
Three microliter enzyme mix (buffer + 200nM KDM5BDeltaAP final concentration) is dispensed into the assay plate using the BioRAPTR Flying Reagent Dispenser (FRD; Beckton-Dickenson). Compound (at various final concentration) and control solution is pin transferred to the assay plate using the Kalypsys 1536-pin tool apparatus. The assay plate is incubated for 10 min at room temperature followed by addition of 1uL substrate mix (buffer + 100uM ascorbic acid, 50uM ferrous ammonium sulfate, 12.5uM H3K4Me3, 25uM a-ketoglutarate, 0.25 mM NAD+, 0.25 U/mL formaldehyde dehydrogenase using the FRD yielding a total reaction volume of 4 uL. Initial fluorescence (Read1) is detected using the PerkinElmer ViewLux plate reader equipped with 340 nm excitation and 450 nm emission filters. The final fluorescence (Read2) signal is obtained after 30 min of room temperature incubation. Delta RFU is calculated (Read2 - Read1) and is used to generated dose response curves

Sequence of Lysine-specific demethylase 5B (Homo sapiens) (Q9UGL1 whole entry, looked up): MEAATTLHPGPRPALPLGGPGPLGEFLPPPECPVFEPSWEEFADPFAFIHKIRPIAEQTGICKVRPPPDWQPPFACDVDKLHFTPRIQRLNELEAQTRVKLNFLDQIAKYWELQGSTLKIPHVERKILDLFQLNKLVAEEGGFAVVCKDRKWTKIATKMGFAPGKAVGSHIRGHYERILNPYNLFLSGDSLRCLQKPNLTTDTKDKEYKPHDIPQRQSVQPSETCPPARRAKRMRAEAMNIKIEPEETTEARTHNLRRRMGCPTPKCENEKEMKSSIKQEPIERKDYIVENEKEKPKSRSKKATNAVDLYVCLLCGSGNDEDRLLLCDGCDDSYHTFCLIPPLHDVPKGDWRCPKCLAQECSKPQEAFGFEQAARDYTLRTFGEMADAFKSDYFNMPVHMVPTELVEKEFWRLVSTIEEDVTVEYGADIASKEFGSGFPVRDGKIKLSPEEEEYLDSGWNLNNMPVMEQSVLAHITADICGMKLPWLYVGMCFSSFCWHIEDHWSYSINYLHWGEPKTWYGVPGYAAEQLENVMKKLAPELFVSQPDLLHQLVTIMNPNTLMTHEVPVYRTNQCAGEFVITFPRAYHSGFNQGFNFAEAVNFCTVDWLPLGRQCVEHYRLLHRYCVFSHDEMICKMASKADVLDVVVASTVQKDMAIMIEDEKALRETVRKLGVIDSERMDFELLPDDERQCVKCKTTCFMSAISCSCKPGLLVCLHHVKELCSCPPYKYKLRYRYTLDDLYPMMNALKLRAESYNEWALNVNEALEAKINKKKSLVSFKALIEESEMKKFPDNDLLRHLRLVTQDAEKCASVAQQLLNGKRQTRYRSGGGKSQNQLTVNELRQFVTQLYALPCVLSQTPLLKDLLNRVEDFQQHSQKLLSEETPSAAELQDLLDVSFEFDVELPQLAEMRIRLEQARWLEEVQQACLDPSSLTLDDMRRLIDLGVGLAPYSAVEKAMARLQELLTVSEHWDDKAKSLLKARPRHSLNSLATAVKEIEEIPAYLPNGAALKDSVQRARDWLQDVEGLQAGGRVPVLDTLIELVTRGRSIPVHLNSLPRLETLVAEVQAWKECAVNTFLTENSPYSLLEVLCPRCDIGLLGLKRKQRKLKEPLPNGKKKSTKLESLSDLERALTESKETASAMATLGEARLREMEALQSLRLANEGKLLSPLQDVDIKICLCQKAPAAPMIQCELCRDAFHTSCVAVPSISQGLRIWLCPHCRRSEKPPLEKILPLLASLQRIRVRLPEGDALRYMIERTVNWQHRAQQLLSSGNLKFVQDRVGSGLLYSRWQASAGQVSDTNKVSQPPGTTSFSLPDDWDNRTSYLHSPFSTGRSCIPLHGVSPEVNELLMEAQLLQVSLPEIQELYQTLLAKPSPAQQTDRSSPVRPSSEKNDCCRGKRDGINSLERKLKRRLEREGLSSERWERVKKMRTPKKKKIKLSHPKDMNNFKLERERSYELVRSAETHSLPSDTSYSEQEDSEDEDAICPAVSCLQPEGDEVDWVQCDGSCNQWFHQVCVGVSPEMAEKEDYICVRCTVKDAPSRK

In order of falling “activity, negative = inhibition” value:
1. C[C@]12CCC(=O)C=C1CC[C@@H]1[C@@H]2CC[C@@]2(C)[C@H]1CC[C@]2(O)C(=O)CO  2.19%
2. N[C@@H](COP(=O)(O)O)C(=O)O  1.82%
3. NC(=O)c1ncn([C@@H]2O[C@H](CO)[C@@H](O)[C@H]2O)c1O  1.74%
4. NC(N)=NC(=O)Cc1c(Cl)cccc1Cl  1.49%
5. COc1ccc2c(c1OC)C(=O)O[C@@H]2[C@H]1c2c(cc3c(c2OC)OCO3)CCN1C  1.22%
6. CN1C[C@H](C(=O)N[C@]2(C)O[C@@]3(O)[C@@H]4CCCN4C(=O)[C@H](Cc4ccccc4)N3C2=O)C[C@@H]2c3cccc4[nH]cc(c34)C[C@H]21  -0.228%
7. CC[N+](C)(C)c1cccc(O)c1  -0.999%
8. CN(C)C(=O)Oc1cccc([N+](C)(C)C)c1  -1.21%
9. O=C(O)CN(CCOCCOCCN(CC(=O)O)CC(=O)O)CC(=O)O  -1.31%
10. COc1cc(Cc2cnc(N)nc2N)cc(OC)c1OC  -1.92%
11. CCCCCN(CCCCC)C(=O)C(CCC(=O)O)NC(=O)c1ccc(Cl)c(Cl)c1 (stereo not given)  -1.99%
12. COc1ccc(CCN(C)CCCC(C#N)(c2cc(OC)c(OC)c(OC)c2)C(C)C)cc1OC (stereo not given)  -2.06%
13. CC(=O)Nc1nnc(S(N)(=O)=O)s1  -2.15%
14. CCCCNC(=O)NS(=O)(=O)c1ccc(C)cc1  -2.4%
15. Nc1ncn([C@@H]2O[C@H](CO)[C@@H](O)[C@H]2O)c(=O)n1  -3.09%
16. CNCCC(Oc1ccccc1OC)c1ccccc1 (stereo not given)  -3.12%
17. CCN(CC)CCCN(c1ccccc1)C1Cc2ccccc2C1  -3.28%
18. CCC(=O)c1ccc2c(c1)N(CCCN(C)C)c1ccccc1S2  -3.43%
19. c1ccc2c(c1)CCCC2C1=NCCN1 (stereo not given)  -3.74%
20. NC/C=C/C(=O)O  -4.32%
21. CN1C(=O)CC[C@H]1c1cccnc1  -4.5%
22. C#CCN(C)CCCOc1ccc(Cl)cc1Cl  -4.69%
23. NC(N)=N/N=C/c1c(Cl)cccc1Cl  -5.02%
24. CCc1cccc(N(C)C(N)=Nc2cccc3ccccc23)c1  -5.88%
25. CNC1(C)C2CCC(C2)C1(C)C (stereo not given)  -6.54%
26. COCCc1ccc(OCC(O)CNC(C)C)cc1 (stereo not given)  -6.96%
27. Cc1ccc(Cl)c(Nc2ccccc2C(=O)O)c1Cl  -7.35%
28. CO[C@@]1(NC(=O)CSCC#N)C(=O)N2C(C(=O)O)=C(CSc3nnnn3C)CS[C@@H]21  -8.33%
29. NS(=O)(=O)c1cc2c(cc1Cl)NC(C1CC3C=CC1C3)NS2(=O)=O (stereo not given)  -8.57%
30. CC(N=C(NC#N)Nc1ccncc1)C(C)(C)C (stereo not given)  -8.84%
31. c1cc(CN2CCCCC2)cc(OCCCNc2nc3ccccc3s2)c1  -9.55%
32. C[N+](C)(C)CCCCCCCCCC[N+](C)(C)C  -10.2%
33. C[C@]12CC[C@@H]3c4ccc(O)cc4C[C@@H](CCCCCCCCCS(=O)CCCC(F)(F)C(F)(F)F)[C@H]3[C@@H]1CC[C@@H]2O (stereo not given in full)  -10.6%
34. CN(C)CCCN1c2ccccc2Sc2ccc(C(F)(F)F)cc21  -10.7%
35. O=C(CCCN1CCC(O)(c2cccc(C(F)(F)F)c2)CC1)c1ccc(F)cc1  -11.9%
36. CC(C)(C)NCC(O)c1cc(O)cc(O)c1 (stereo not given)  -12.4%
37. CCCCNc1ccc(C(=O)OCCN(C)C)cc1  -14.6%
38. CC(C)NNC(=O)c1ccncc1  -14.6%
39. OCCN1CCN(CC/C=C2/c3ccccc3Sc3ccc(C(F)(F)F)cc32)CC1  -14.8%
40. O=C1NCN(c2ccccc2)C12CCN(CCCC(c1ccc(F)cc1)c1ccc(F)cc1)CC2  -18.5%
